Screens (PubChem BioAssay)
PG9 binder: small molecules binding HIV-1 gp120 antibody PG9 | TR-FRET gp120-PG9 antibody binding | inhibition, % at 6.7 µM | actives 0.43% (n = 360,000) | AID 624416; in the data active = inhibition above about 8.5%
NR1D1 modulator: Rev-erb alpha (human) modulation; P20393; Rev-erbα–FITC-DNA binding, fluorescence polarization, 90 min; actives 0.79% (n = 370,000); activity, % at 10 µM; AID 1259318;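 active = activity above about 14%, limit read from the data; passing the limit was not always enough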;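 note: 0% = DMSO wells with 35 nM protein and 100% = DMSO wells with 750 nM protein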
Target sequence (P20393 whole entry, looked up): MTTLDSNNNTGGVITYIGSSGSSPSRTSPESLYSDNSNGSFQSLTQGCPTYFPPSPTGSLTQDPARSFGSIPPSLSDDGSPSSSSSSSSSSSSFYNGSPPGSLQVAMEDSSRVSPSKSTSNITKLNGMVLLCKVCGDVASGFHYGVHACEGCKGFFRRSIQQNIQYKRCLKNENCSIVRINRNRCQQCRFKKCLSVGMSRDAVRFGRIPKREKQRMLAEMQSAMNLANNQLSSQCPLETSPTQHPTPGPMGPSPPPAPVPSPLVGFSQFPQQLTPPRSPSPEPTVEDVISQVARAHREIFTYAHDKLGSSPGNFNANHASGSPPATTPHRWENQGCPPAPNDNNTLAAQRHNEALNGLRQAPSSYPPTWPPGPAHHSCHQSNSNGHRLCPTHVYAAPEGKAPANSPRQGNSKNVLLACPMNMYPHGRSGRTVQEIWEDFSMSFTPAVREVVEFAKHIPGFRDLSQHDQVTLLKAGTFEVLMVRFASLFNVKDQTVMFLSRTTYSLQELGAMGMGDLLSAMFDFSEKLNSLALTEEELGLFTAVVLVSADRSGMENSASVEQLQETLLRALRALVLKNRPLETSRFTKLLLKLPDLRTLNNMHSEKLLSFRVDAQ
ABCB6 inh 2: inhibitors of human ABC transporter ABCB6. fluorescence ratio to DMSO, % at 10 µM. Q9NP58. actives 0.19% (n = 360,000). K562-ABCB6 porphyrin accumulation, flow cytometry, 1 h; active compounds read low;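 active = fluorescence ratio to DMSO below 75%, the collection mean minus 3 SD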;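 note: signal is porphyrin accumulated inside mitochondria; 100% equals median channel fluorescence of DMSO control wells; lower ratio means ABCB6 inhibition with less porphyrin fluorescence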
Exocytosis inh: blocks lytic granule exocytosis. TALL-104 LAMP-1 surface exposure, flow cytometry; cells stimulated with thapsigargin and PMA. inhibition, % at 10 µM. actives 0.66% (n = 360,000). AID 651702;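 active = inhibition above about 55%, limit read from the data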
VLA-4 inh: inhibition in a human VLA-4 binding assay; P13612; VLA-4 expressing cells, ligand binding flow cytometry; inhibition, % (about 7 µM as worked out from the volumes in the protocol); actives 0.2% (n = 330,000); AID 2557; in the data active = inhibition above about 50%
Exocytosis CP01: lytic granule exocytosis inhibition | shares compounds with Exocytosis inh | TALL-104 cells, LAMP-1 externalization, flow cytometry; stimulated with PMA plus thapsigargin | inhibition, % at 10 µM | actives 11% (n = 1,500); in the data active = inhibition above about 60%;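 note: 0% = stimulated vehicle wells and 100% = unstimulated wells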
* = called active by the depositor; . = no result given. Compounds with a hit are over-represented: about 2% of the library has one in this group of screens.

SMILES	PG9 binder	NR1D1 modulator	ABCB6 inh 2	Exocytosis inh	VLA-4 inh	Exocytosis CP01
CCOc1ccc(Cc2nccc3cc(OCC)c(OCC)cc23)cc1OCC	.	2	.	.	.	.
Cc1ccc(Cl)cc1-c1cc(C(=O)NCc2ccc(C(F)(F)F)cc2)[nH]n1	2	-2	93	96*	.	103*
COc1ccc2c(c1)N=CN1CCc3c([nH]c4ccccc34)C3=NCC[C@@]321	.	-4	.	.	.	.
Cc1ccc(Nc2cc(C)c(O)c(C)c2)cc1	-2	-4	101	67*	-15	19
S=C(NCCCN1CCOCC1)N1CCN(c2nc(-c3ccc(Cl)cc3)cs2)CC1	0	-1	95	77*	11	47
COc1ccc(CCNC(=O)c2cc3c(C)nn(-c4ccccc4)c3s2)cc1OC	.	-4	.	.	.	.
O=C(NCc1ccncc1)C(=O)Nc1nc(C23CC4CC(CC(C4)C2)C3)cs1	-4	2	85	77*	10	-1
COc1ccc2[nH]c(=O)cc(C(=O)O)c2c1	-1	-3	93	-3	12	.
CC1=C(C(=O)N2CCCCCC2)CC(CC(=O)NCc2cccc3ccccc23)C(=O)N1CCC1=CCCCC1 (configuration not stated)	1	-5	99	58*	.	-6
CCOc1ccc2nc(N(CCN(C)C)C(=O)c3cc4ccccc4cc3OC)sc2c1	.	.	102	3	-3	.
CCCCCn1c(NC(=O)c2ccco2)c(S(=O)(=O)c2ccc(C)cc2)c2nc3ccccc3nc21	3	-3	109	14	10	.
O=C(Nc1ccc2c(c1)OCO2)C1CCCN(c2nc3ccccc3s2)C1 (configuration not stated)	.	-1	95	62*	4	-13
CCc1ccc(NC(=O)CSc2nc3ccccc3c(=O)n2CCCC(=O)NCCCN2CCOCC2)cc1	-2	-6	96	63*	15	15
COc1ccc2[nH]c3c(N4CCc5ccccc5C4)ncnc3c2c1	-1	-4	92	99*	17	102*
CCCc1cc(=O)[nH]c(SCC)n1	2	-4	107	0	1	.
COc1ccccc1N(CC(=O)Nc1ccc2c(c1)OCCO2)S(=O)(=O)c1ccc(C)cc1	0	-6	99	73*	4	-10
CCOC(=O)N1CCC(NC(=O)C2CCCN(Cc3nc(-c4ccc(CC)cc4)oc3C)C2)CC1 (configuration not stated)	0	-2	91	62*	8	-3
C=CCN1C(=O)c2[nH]nc(-c3ccccc3)c2C1c1ccc(C)cc1 (configuration not stated)	-1	-2	.	.	.	.
CC(C)C[C@H]1COc2cccc(F)c2S(=O)(=O)N1Cc1cn(CCC2OCCCO2)nn1	.	0	.	.	.	.
Cc1ccc(NC(=O)CSc2nc3ccccc3c(=O)n2CCCN2CCCCC2)cc1Cl	1	3	89	79*	14	58
CCc1ccc(NCc2ccc(OC)c(Cn3ccnc3)c2)cc1	0	3	95	58*	1	-13
COc1ccc(CNC(=O)CCNS(=O)(=O)c2ccc3[nH]c(=O)oc3c2)cc1	.	-2	.	.	.	.
COc1ccc(NC(=O)c2cnc(SCC(=O)NCCc3ccccc3)n(C)c2=O)cc1	2	4	99	12	9	.
CCN(Cc1ccc(OC)c(COC)c1)CC1CCCN(CCc2cccc(F)c2)C1 (configuration not stated)	2	-4	100	68*	-1	-12
CCC1Sc2ccc(S(=O)(=O)N3CCN(c4ccccc4)CC3)cc2NC1=O (configuration not stated)	-1	4	98	71*	3	-11
SMILES	PG9 binder	NR1D1 modulator	ABCB6 inh 2	Exocytosis inh	VLA-4 inh	Exocytosis CP01
Cc1cc(N2CCN(C(=O)OC(C)(C)C)C[C@H]2C)ccc1N1CCN(Cc2ccccc2)[C@@H](C)C1	0	1	.	.	.	.
COc1cccc(NC(=O)c2sc3nc(N4CCOCC4)c4c(c3c2N)CCCC4)c1	2	1	96	69*	10	-16
Cc1noc(C)c1S(=O)(=O)N(CC(=O)NCc1ccccc1)c1ccc(C(C)C)cc1	0	-1	100	-1	1	.
CCN1C(=O)c2cccc3c(S(=O)(=O)N4CCCC4C(=O)O)ccc1c23 (configuration not stated)	2	0	93	60*	-2	-13
COc1ccccc1/C=C/CN1CCCC(CO)(CCc2ccccc2)C1 (configuration not stated)	1	-4	101	58*	-13	-5
COC(=O)C1CN(C(=O)OC(C)(C)C)C2=C1C(=O)CC(C)(C(=O)OC(C)(C)C)C2 (configuration not stated)	.	5	.	.	.	.
Cc1cc(-c2ccc([N+](=O)[O-])cc2)nc2ccccc12	0	0	89	1	12	.
N#Cc1cn(CCCOc2ccccc2)c2ccccc12	0	5	98	67*	-10	-3
Clc1ccc2nc(N3CCNCC3)nc(-c3ccccc3)c2c1	-1	5	95	86*	26	59
Cn1cccc1C(=O)N1CCN(S(=O)(=O)c2cccc3ccccc23)CC1	.	1	.	.	.	.
Cc1cc(C)n(CCc2nc(-c3ccc(C)o3)cs2)n1	-2	1	98	68*	12	-3
COCC1CN(CCc2ccc(F)cc2)S(=O)(=O)c2c(F)cccc2O1 (configuration not stated)	-1	0	.	.	.	.
COC(=O)c1cc(-c2ccc(C(C)=O)cc2)c(=O)n2c1CCC2	.	-1	.	.	.	.
CCOC(=O)c1sc(NC(=O)CSc2nc3c(cc2C#N)CCCCCC3)c(C#N)c1C	-2	3	88	0	22	.
COc1ccc(N(CC(=O)NCCOc2ccccc2)S(=O)(=O)c2ccc(C)cc2)cc1	-1	3	95	78*	7	-12
CCOc1cc(-c2sc(Nc3ccccc3)n[n+]2-c2ccc(F)cc2)ccc1OC	-1	-6	102	47	14	.
COc1cccc(CN(C)C(=O)c2ccc(Oc3ccccc3)cc2)c1OC	1	7	95	73*	0	27
O=C(NCC1CC1(Cl)Cl)Nc1ccc(Cl)c(Cl)c1 (configuration not stated)	-2	-8	89	90*	-1	-12
O=C(COC(=O)c1nsc(Cl)c1Cl)NC1CCCC1	4	0	95	-1	15	.
COc1ccccc1NC(=O)c1cc(S(=O)(=O)N2CCc3ccccc32)ccc1F	-1	-1	99	74*	-6	-12
CCOC(=O)[C@@]12CCCC3=C1N(CCC3)C(=O)[C@H]2CC(=O)N1CCN(C(=O)C2CC2)CC1	.	-1	.	.	.	.
CCC(=O)c1ccccc1OCCCN1CCC(Cc2ccccc2)CC1	-2	-3	90	65*	15	-8
CCCCOCC(O)Cn1c(C)nc2ccccc21 (configuration not stated)	-2	-4	96	-2	-1	.
COc1ccc(OC)c(-c2csc(NC(=O)c3ccc(OCC4CCCO4)cc3)n2)c1 (configuration not stated)	-2	3	97	-3	2	.
